DRD3 agonist – D3 dopamine receptor (human) agonism. D3R DiscoveRx beta-arrestin cells, luminescence, 90 min. hit rate 0.58% among 410,000. max activation, %. P35462; in the data active means max activation above about 30%; further: 0% is about no effect
Target sequence (P35462 whole entry, looked up): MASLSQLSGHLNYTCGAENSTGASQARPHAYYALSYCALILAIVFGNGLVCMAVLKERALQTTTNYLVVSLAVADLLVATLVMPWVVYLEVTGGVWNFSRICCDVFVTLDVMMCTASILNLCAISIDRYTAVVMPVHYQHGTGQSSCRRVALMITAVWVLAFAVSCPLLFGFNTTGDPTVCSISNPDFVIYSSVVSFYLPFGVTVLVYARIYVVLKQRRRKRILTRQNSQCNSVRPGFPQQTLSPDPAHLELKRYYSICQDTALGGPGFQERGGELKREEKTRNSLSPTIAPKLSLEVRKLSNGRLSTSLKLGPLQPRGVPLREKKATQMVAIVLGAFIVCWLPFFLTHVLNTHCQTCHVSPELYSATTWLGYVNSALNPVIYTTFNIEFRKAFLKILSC
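Cells at 1500/well, incubated overnight, then treated with pinned compounds (dopamine as control) for 90 min at 37 degrees C. DiscoveRx reagent added for 30 - 60 minutes at room temperature; luminescence read.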
BRCA1 expr act – activators of BRCA1 expression. hit rate 1.1% among 380,000. Potency, µM (top dose mostly 46.1 µM), for inactives: at the top dose activation, actives largely listed as activators. MCF7-BRCA1-FFLuc reporter, luminescence, 48 h; response scale: scaled: vehicle 0%, 10 µM genistein 100%; further: potency means the concentration at half of the fitted maximal effect; nearly all actives have a fitted effect of over 80% in size
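48 h compound treatment of MCF7-BRCA1-FFLuc cells (phenol-red free MEM, 37 °C), then 15 min with luciferase substrate and luminescence imaging.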
DRD3 antagonist – D3 dopamine receptor (human) antagonism; D3R cells, DiscoveRx beta-arrestin luminescence, antagonist mode; active compounds read low; hit rate 2.5% among 360,000; max response, negative = inhibition, %; in the data active means max response below about -50%; inconclusive means no clear call, values can overlap the other calls; further: on the % scale 0 is the no-effect control and ±100 the full control effect
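Cells expressing the human receptor were seeded at 1500 cells/well, incubated overnight at 37 degrees C in 5% CO2, then exposed to library compounds with dopamine controls for 90 minutes at 37 degrees C before luminescent detection.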
RGS4 inhibitor – human RGS4 inhibition. Transcreener GDP fluorescence polarization, RGS4-accelerated GTP hydrolysis. Potency, µM (titrated, usually from 114 µM), for inactives: at the top dose activity change, negative = inhibition, actives largely listed as inhibitors. hit rate 0.039% among 390,000. AID 504845; further: potency means the concentration at half of the fitted maximal effect; on the % scale 0 is the no-effect control and ±100 the full control effect; nearly all actives have a fitted effect of over 75% in size
Target sequence (P49798 whole entry, looked up): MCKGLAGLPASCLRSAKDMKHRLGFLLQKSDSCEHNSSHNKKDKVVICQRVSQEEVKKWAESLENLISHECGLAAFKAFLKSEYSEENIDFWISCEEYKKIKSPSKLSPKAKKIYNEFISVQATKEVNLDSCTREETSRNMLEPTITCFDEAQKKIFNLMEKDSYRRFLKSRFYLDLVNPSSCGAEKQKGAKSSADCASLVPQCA
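MLSMR compounds (23 nl, pin-transferred) preincubated 10 min at room temperature with a 500nM (2x) first reagent, then RGS4 at 900nM (2x) plus Transcreener GDP mix added; fluorescence polarization (620/688 nm) read before and after 90 min at 30 °C.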
B2AR arrestin – agonists driving beta-arrestin recruitment to human beta2-adrenergic receptor | beta-arrestin recruitment to beta2AR, cell-based reporter | Potency, µM (doses to about 46.1 µM), for the others: at the highest dose activation, actives largely listed as activators | hit rate 0.02% among 330,000;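 further: potency means the concentration at half of the fitted maximal effect; 0% = DMSO controls and full agonism = EC100 isoproterenol or metaproterenol; nearly all actives have a fitted effect of over 65% in size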
PTHR1 agonist – activates the human parathyroid hormone receptor PTHR1 | Q03431 | HEK293 GP2 PTHR1 cells, GloSensor cAMP luminescence, 1 h | Potency, µM (titrated, usually from 115 µM), for the others: top-dose activation, usual class: activators | hit rate 0.075% among 410,000; further: potency means the concentration at half of the fitted maximal effect; nearly all actives have a fitted effect of over 55% in size
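HEK-293-derived GP2 cells expressing PTHR1 and a GloSensor cAMP reporter, 3,000/well, plated overnight, given luciferin plus IBMX (each 0.5 mM as added) for 1 h at 37 °C, then compound for 1 h at 37 °C. Luminescence was read after 15 min at room temperature.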
The depositor's hits bear a star; i = inactive; ? = inconclusive; . = no result shown; [ ] = remark or other dose. Shown are actives, neighbours in structure and some others; about 3.7% of the full set was active somewhere. Unless noted, the call rests on the fitted dose curve; in most records, active means well fitted curve in the direction sought with a large enough effect; inconclusive means small, poorly fitted or top-dose-only effect, or another doubt; inactive means no such curve, though single readings can be large; an effect the other way counts as inactive or inconclusive.

SMILES | DRD3 agonist | BRCA1 expr act | DRD3 antagonist | RGS4 inhibitor | B2AR arrestin | PTHR1 agonist
O=C1NC(=S)NC(=O)C1=Cc1ccc(OCc2ccccc2)cc1 | -5 | 13µM* | -21 | ? | . | -25%
NP(=O)(OCCCc1ccccc1)c1ccccc1 (configuration not stated) | 36* | -18% | -15 | -13% | -1% | -20%
C[C@@H]1NCCc2cc(O)c(O)cc21 | -75 | 9% | -74* | -4% | -1% | -9%
COC[C@H]([C@@H](O)[C@@H](O)C(=O)NCC[C@@H](C)c1nc(/C=C/C[C@H]2OC3(C[C@H](O)[C@H]2C)OC([C@@H](C[C@@H](O)[C@@H](C)[C@@H](O)[C@@H](C)/C=C(C)/C(C)=C/C=C/C(C)=C\C#N)OC)[C@@H](OP(=O)(O)O)C3(C)C)co1)N(C)C (some centres not stated) | . | . | . | i | . | .
Cc1ccc(-c2nc3c(=O)n(C)c(=O)nc-3n(C)n2)cc1 | . | -79% | . | -34% | . | .
CN(C)C(=S)SSC(=S)N(C)C | 6 | -14% | -74* | 7% | ? | i
CCc1ccc(CN2CCN(Cc3ccc(SC)cc3)CC2)cc1 | -19 | -2% | ? | -11% | 0% | -23%
CC(=O)c1ccc(N2CCN(S(=O)(=O)c3cc(-c4onc(C)c4C)ccc3C)CC2)cc1 | 4 | . | . | -1% | . | -48%
COc1cc(CNCCc2c[nH]c3ccccc23)cc(OC)c1 | -38 | -48% | -68* | 13% | -1% | 2%
Cc1cccc(CN2CCN(Cc3ccc(Cl)cc3)CC2)c1 | -22 | -38% | -64* | 23% | -1% | i
CCOC(=O)c1sc(=NC(=O)c2ccc(C)c(C)c2)n(C)c1C | 5 | 3.2µM* | 12 | ? | 0% | -38%
NS(=O)(=O)c1ccc(CCNc2ccn3nc(-c4cccc(C(F)(F)F)c4)cc3n2)cc1 | 16 | -31% | 64 | . | . | -56%
CCOc1ccc(NC(=O)CSc2oc(-c3ccccc3)nc2S(=O)(=O)c2ccc(Cl)cc2)cc1 | 14 | . | . | ? | . | i
Cc1cccc(OCC(=O)N2CCN(Cc3ccc4c(c3)OCO4)CC2)c1 | -4 | 0% | ? | -20% | 0% | -38%
CC1=C(O)C(=O)[C@H]2O[C@@H]2C1=O | . | . | . | i | . | .
CN1CC[C@]23c4c5ccc(O)c4O[C@H]2[C@@H](O)CC[C@H]3[C@H]1C5 | 0 | . | . | . | . | .
Oc1ccc2c3c1O[C@H]1[C@@H](O)C=C[C@H]4[C@@H](C2)NCC[C@@]341 | -12 | . | . | . | . | .
CC(=O)C1C(N2CC2)CC2C3CCC4=CC(=O)CCC4(C)C3CCC21C (configuration not stated) | 3 | -48% | 0 | -6% | . | i
CC(=O)O[C@H]1CC[C@@]2(C)C(=CC[C@@H]3[C@@H]2CC[C@]2(C)C(=O)CC[C@@H]32)C1 | -24 | 2% | ? | 14% | 0% | -4%
C[C@@H](CO)NC(=O)[C@@H]1C=C2c3cccc4[nH]cc(c34)C[C@H]2N(C)C1 | 38* | . | . | . | . | .
Fc1ccc(CCNCc2ccc(Cl)c(Cl)c2)cc1 | -32 | 7% | -72* | 22% | 0% | i
COC(=O)c1c(Sc2ccccc2)c2ccccc2n1C | -12 | -22% | -2 | -52% | 0% | -32%
CCC1=CCN(CCc2c(C)[nH]c3ccccc23)CC1 | -56 | 8% | -63* | -10% | . | 7%
CC1=C(O)C(=O)C=C2C1=CC=C1C2(C)CCC2(C)C3CC(C)(C(=O)O)CCC3(C)CCC12C (configuration not stated) | -5 | -89% | -81* | ? | . | i
CCC(=O)O[C@](Cc1ccccc1)(c1ccccc1)[C@H](C)CN(C)C | 55* | . | . | . | . | .
SMILES | DRD3 agonist | BRCA1 expr act | DRD3 antagonist | RGS4 inhibitor | B2AR arrestin | PTHR1 agonist
CNC(=S)NC1CC2CCCC(C1)N2CC(C)C (configuration not stated) | -8 | 7% | 15 | 18% | -1% | i
CCOc1ccccc1NC(=O)NCc1ccc2c(c1)CCN2C(=O)c1ccccc1 | -17 | . | . | -25% | . | -78%
COC(=O)[C@@H]1[C@@H](C(=O)OC)C2(c3ccccc3-c3ccccc32)N(c2ccc(Cl)cc2)N1C#N | -3 | -87% | -76* | -41% | -1% | -37%
CC1(C)COC(Nc2cccc(Cl)c2)=N1 | 14 | 20% | -55* | 24% | 0% | -1%
CC1(C)CC(=O)C2=C(C1)NC(=O)C21C(C(=O)OC(C)(C)C)=C(N)Oc2ccc(Br)cc21 (configuration not stated) | 31* | -37% | 30 | 11% | 0% | -29%
Cc1ccc(CN2CCN(Cc3ccccc3F)CC2)cc1 | -6 | 0% | ? | -3%[56.9 µM] | -1% | -18%
Cc1cc(Cl)ccc1C(=O)C1CCCN(C2CCSCC2)C1 (configuration not stated) | -25 | 8% | -76* | -15% | 0% | i
CC1(C)S[C@@H]2[C@H](N)C(=O)N2[C@H]1C(=O)O | 4 | . | . | . | . | .
CCOC(=O)[C@]12Cc3cc(Cl)ccc3[C@H]1N(C1CCCCC1)C(=O)c1ccccc12 | -9 | -73% | -80* | . | . | -95%
CC1(C)C2CC=C(CN3CCOCC3)C1C2 (configuration not stated) | 2 | -33% | -53* | 19% | 0% | -19%
Cc1[nH]c2ccccc2c1CCN | -9 | -8% | -3 | 7%[11.4 µM] | . | i
CN(C)c1ccc(N=Nc2ccccc2)cc1 | . | 10µM* | . | . | . | .
CCC(=O)Nc1nc2ccccc2n1CCN(C)C | -1 | 11% | -81* | 10% | 0% | ?
CC(Cc1cccc(C(F)(F)F)c1)NCCCc1ccccc1 (configuration not stated) | . | . | . | i | . | .
OC[C@H]1O[C@@H](n2cnc3cc(Cl)c(Cl)cc32)[C@H](O)[C@H]1O | . | . | . | i | . | .
CC(=O)OCOCC(=O)OCO[P+](=O)C(OCOC(C)=O)c1cc([N+](=O)[O-])ccc1Oc1ccc(Br)cc1 (configuration not stated) | . | . | . | i | . | .
CC(C)c1ccc(NC(=O)Cn2c(=O)oc3cc(S(=O)(=O)N4CCCC4)ccc32)cc1 | -9 | -20% | . | -10% | . | -86%
COC(=O)C1=C(c2cccc(OCc3ccccc3)c2)C[C@@H]2CC[C@H]1N2C(=O)NC1CCN(Cc2ccccc2)CC1 | -49 | -58% | -120* | -11% | 0% | -7%
Cc1cc(C(=O)N=Nc2c(O)n(C)c3ccccc23)c(C)o1 | 3 | ? | -3 | -19% | 0% | i
C[C@H]1[C@H]2Cc3ccc(O)cc3[C@]1(C)CCN2CCc1ccccc1 | -17 | . | . | . | . | .

Screening results: PubChem BioAssay, National Center for Advancing Translational Sciences (NCATS)
